# Assay results taken from ChEMBL document CHEMBL2218924, “A broad activity screen in support of a chemogenomic map for kinase signalling research and drug discovery” (Biochem J, 2013).
# Key:
# [1] = biological target: T1, Serine/threonine-protein kinase Sgk3 (Homo sapiens) (UniProt Q96BR1); settings: at 1 µM
# T1 sequence (whole entry): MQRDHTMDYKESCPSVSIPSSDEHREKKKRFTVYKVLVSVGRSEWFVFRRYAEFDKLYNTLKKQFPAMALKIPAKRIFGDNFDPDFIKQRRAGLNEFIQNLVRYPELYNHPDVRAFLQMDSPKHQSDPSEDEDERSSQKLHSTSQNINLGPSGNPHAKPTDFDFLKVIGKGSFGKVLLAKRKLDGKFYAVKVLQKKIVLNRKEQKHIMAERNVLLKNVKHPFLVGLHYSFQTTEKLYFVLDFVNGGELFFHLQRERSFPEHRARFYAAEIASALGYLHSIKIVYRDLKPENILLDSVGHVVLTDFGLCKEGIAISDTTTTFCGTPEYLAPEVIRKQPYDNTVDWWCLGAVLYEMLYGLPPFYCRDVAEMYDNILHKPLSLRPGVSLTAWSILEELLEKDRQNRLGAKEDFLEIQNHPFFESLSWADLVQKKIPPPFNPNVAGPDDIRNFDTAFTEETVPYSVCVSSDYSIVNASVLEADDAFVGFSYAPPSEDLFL
# [2] = biological target: T1, Serine/threonine-protein kinase Sgk3 (Homo sapiens); settings: at 10 µM
# [3] = biological target: SRSF protein kinase 2 (Homo sapiens) (UniProt P78362); settings: at 1 µM
# [4] = biological target: SRSF protein kinase 2 (Homo sapiens) (UniProt P78362); settings: at 10 µM
# [5] = biological target: Serine/threonine-protein kinase PLK2 (Homo sapiens) (UniProt Q9NYY3); settings: at 1 µM
# [6] = biological target: Serine/threonine-protein kinase PLK2 (Homo sapiens) (UniProt Q9NYY3); settings: at 10 µM
# [7] = biological target: T2, Mitogen-activated protein kinase kinase kinase 7 (Homo sapiens) (UniProt O43318); settings: at 10 µM
# T2 sequence (whole entry): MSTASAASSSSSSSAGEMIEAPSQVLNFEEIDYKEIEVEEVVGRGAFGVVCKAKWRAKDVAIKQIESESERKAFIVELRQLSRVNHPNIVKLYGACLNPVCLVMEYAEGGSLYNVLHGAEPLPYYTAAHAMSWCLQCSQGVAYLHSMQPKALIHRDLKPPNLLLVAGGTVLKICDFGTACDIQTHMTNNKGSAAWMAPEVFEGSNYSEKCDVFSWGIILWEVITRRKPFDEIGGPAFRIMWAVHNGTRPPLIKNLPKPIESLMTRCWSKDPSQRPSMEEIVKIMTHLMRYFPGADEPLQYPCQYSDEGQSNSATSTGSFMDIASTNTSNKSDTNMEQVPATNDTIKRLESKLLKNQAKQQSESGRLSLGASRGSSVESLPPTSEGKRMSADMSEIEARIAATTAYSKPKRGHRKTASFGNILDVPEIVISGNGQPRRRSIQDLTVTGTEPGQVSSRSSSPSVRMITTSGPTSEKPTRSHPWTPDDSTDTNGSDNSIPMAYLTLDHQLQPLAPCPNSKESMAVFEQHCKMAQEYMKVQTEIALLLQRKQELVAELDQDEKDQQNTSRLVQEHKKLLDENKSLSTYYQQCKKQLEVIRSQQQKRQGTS
# [8] = biological target: T3, Serine/threonine-protein kinase TAO1 (Homo sapiens) (UniProt Q7L7X3); settings: at 1 µM
# T3 sequence (whole entry): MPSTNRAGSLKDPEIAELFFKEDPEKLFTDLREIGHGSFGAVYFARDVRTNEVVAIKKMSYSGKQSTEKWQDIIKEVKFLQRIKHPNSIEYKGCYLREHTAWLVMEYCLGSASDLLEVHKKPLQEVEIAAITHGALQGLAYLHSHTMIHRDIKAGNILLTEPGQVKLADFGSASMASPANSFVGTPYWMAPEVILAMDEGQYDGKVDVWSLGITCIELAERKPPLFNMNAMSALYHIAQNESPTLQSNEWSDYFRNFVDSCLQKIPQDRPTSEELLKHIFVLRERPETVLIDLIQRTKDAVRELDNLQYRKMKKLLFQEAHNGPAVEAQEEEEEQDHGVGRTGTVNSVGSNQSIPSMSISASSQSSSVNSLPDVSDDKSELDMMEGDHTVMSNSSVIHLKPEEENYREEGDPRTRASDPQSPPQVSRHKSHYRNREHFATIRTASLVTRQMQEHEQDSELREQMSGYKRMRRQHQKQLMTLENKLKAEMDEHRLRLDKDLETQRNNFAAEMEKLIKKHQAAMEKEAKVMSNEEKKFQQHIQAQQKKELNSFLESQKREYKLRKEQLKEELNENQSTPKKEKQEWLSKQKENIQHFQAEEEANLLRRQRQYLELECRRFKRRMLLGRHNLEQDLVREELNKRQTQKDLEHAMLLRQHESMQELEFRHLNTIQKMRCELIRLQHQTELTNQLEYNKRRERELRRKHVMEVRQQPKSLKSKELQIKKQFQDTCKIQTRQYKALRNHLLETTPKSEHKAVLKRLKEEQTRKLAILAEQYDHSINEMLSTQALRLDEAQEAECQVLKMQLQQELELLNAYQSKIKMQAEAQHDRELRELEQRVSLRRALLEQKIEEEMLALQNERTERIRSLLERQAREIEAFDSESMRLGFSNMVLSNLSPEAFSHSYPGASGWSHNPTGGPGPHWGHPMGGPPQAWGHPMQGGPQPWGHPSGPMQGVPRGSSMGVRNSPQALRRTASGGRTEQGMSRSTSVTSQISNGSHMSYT
# [9] = biological target: T3, Serine/threonine-protein kinase TAO1 (Homo sapiens); settings: at 10 µM
# Sequence of SRSF protein kinase 2 (Homo sapiens) (P78362 whole entry, looked up): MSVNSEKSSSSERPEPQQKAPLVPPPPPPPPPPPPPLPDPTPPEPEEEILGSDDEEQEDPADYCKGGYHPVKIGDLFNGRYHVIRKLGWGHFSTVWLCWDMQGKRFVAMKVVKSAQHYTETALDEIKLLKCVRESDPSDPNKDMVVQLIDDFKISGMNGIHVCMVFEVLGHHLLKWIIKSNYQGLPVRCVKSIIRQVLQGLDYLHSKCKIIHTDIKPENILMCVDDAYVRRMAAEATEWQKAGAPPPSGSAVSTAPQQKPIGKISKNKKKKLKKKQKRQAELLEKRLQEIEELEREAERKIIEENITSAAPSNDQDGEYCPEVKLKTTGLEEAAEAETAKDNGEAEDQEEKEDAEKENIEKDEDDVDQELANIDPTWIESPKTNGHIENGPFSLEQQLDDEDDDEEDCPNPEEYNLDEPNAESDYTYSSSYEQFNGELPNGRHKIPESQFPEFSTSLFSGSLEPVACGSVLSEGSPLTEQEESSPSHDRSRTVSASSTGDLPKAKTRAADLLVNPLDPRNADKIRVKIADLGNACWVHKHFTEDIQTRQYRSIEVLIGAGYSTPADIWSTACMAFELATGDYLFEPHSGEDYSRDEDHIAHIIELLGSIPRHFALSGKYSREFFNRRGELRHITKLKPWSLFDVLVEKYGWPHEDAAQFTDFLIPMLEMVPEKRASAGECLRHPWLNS
# Sequence of Serine/threonine-protein kinase PLK2 (Homo sapiens) (Q9NYY3 whole entry, looked up): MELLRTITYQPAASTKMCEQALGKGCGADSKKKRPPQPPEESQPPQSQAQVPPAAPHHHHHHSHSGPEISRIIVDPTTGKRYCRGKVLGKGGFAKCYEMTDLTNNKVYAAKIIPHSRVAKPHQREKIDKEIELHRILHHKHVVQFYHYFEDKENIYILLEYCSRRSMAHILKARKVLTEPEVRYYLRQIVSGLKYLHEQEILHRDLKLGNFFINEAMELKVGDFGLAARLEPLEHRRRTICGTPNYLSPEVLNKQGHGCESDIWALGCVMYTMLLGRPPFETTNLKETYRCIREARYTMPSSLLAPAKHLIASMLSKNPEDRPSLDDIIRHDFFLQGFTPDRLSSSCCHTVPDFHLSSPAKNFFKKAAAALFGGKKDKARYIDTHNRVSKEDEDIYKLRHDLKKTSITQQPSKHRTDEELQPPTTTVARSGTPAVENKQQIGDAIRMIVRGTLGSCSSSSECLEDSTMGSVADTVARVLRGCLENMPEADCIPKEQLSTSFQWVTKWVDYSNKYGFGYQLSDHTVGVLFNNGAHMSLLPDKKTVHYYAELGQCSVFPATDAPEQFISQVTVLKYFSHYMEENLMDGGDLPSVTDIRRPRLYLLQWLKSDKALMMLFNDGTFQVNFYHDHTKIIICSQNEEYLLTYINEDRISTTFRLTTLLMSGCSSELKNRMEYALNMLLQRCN
compound,measurement,setting,value
Oc1c2ccccc2c2c3c(cccc13)N=N2,residual activity,[1],85%
CCN(CC)CCCCN1c2ccccc2Oc2ccc(Cl)cc21,residual activity,[1],107%
Ic1cccc(CSc2nnc(-c3ccncc3)o2)c1,residual activity,[1],91%
N/C(=N\[N+](=O)[O-])N/N=C\c1ccc(-c2cccc([N+](=O)[O-])c2)o1,residual activity,[1],127%
same,residual activity,[2],81%
same,residual activity,[3],99%
same,residual activity,[4],88%
same,residual activity,[5],99%
same,residual activity,[6],98%
same,residual activity,[7],89%
same,residual activity,[8],91%
same,residual activity,[9],88%
Cn1nc2c3c(cccc31)C(=O)c1ccccc1-2,residual activity,[1],79%
CCN1/C(=C/C(C)=O)Sc2ccc(OC)cc21,residual activity,[1],100%
Cc1cncc2cccc(S(=O)(=O)N3CCCN(C(=O)CN)C[C@H]3C)c12,residual activity,[1],93%
c1ccc2c(-c3ccncc3)c[nH]c2c1,residual activity,[1],101%
O=C(Nc1cccc(Nc2cc(Nc3cccc(C(F)(F)F)c3)ncn2)c1)C1CC1,residual activity,[1],96%
O=C(Nc1nc2ccccc2n1CCN1CCOCC1)c1cccc([N+](=O)[O-])c1,residual activity,[1],108%
CO[C@H]1[C@@H](OC)C[C@H](C)[C@@H](OC)C2=CC(=O)C=C(NC(=O)/C(C)=C/C=C/[C@H](OC)[C@@H](OC(N)=O)/C(C)=C/[C@@H]1C)C2=O,residual activity,[1],95%
CC(C)[C@H](CO)Nc1nc(Nc2cc(N)cc(Cl)c2)c2ncn(C(C)C)c2n1,residual activity,[1],98%
O=C(c1cc2cc(O)ccc2[nH]1)c1cc2cc(O)ccc2[nH]1,residual activity,[1],81%
O=C1NC(=O)c2cc(Nc3ccc(F)cc3)c(Nc3ccc(F)cc3)cc21,residual activity,[1],96%
COc1ccc2c(c1)c(C1=C(c3c[nH]c4ccccc34)C(=O)NC1=O)cn2CCCN(C)C,residual activity,[1],96%
CC(C)n1cnc2c(NCc3ccccc3)nc(NCCCO)nc21,residual activity,[1],89%
